Screening results from PubChem BioAssay.
EPAC2 agonist – activates human EPAC2 exchange factor; 360,000 tested, 0.079% active; Q8WZA2; Potency, µM (highest dose often 154 µM), usual class: activators; AID 720711; EPAC2 activation, biochemical qHTS; response scale: 100% = 6.5 mM cAMP response; also: nearly all actives have a fitted effect of over 50% in size
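qHTS, titration series. 100 nM EPAC2 / 250 nM Rap1B-BODIPY-GDP / 50 uM GDP; RT; ex 480/em 540 nm, 5-min reads to 30 min. Norm. to 6.5 mM cAMP = activation.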
EPAC1 antag – blocks human EPAC1 exchange factor; 360,000 tested, 0.14% active; Potency, µM (highest dose often 115 µM), hits mostly inhibitors; EPAC1 GEF assay, Rap1b-BODIPY-GDP exchange fluorescence; O95398; also: nearly all actives have a fitted effect of over 50% in size
USP1 inh – USP1/UAF1 (human) deubiquitinase inhibition; recombinant USP1/UAF1, Ub-Rhodamine cleavage fluorescence; O94782; Potency, µM (series often up to 57.1 µM), most hits filed as inhibitors; AID 743255; 390,000 tested, 0.23% active; also: nearly all actives have a fitted effect of over 60% in size
Target sequence (O94782 whole entry, looked up): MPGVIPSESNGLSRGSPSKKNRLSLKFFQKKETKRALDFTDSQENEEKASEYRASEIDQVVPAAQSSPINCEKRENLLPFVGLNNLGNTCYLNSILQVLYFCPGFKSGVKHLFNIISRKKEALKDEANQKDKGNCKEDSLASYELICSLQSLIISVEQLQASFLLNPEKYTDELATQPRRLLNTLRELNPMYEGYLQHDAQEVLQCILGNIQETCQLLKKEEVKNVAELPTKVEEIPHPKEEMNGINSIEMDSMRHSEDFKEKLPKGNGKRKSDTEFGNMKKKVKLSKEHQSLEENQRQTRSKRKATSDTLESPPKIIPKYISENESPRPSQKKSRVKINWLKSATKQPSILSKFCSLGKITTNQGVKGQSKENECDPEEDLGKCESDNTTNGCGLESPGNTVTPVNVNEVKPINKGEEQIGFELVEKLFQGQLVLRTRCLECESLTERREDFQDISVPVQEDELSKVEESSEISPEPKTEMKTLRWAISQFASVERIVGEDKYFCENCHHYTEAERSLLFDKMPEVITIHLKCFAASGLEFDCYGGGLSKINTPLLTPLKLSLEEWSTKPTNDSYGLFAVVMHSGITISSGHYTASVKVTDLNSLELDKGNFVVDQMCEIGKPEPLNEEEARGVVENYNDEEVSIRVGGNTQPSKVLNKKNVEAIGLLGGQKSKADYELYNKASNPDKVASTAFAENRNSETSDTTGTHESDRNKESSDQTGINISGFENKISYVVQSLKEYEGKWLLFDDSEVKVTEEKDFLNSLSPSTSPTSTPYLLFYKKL
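1 nM enzyme complex + cpd, 15 min RT; start with Ub-Rho 150nM final; kinetic fluorescence ex 480/em 540, 6 reads q60 s. Buffer 50mM HEPES pH 7.8, 0.5mM EDTA, 0.1 mg/ml BSA, 1mM TCEP, 0.01% Tween-20.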
EPAC1 ag – EPAC1 (human) agonism; O95398; EPAC1 agonist qHTS, biochemical assay; response scale: 100% = response to 6.5 mM cAMP; Potency, µM (top dose mostly 154 µM), hits mostly activators; 360,000 tested, 0.073% active; also: nearly all actives have a fitted effect of over 60% in size
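Fluorescent GDP-exchange assay: 100 nM EPAC1 with 250 nM Rap1B preloaded with BODIPY-GDP and 50 uM GDP; compounds tested as concentration series, 5 min at room temperature, then read every 5 min for 30 min (ex 480/em 540 nm); normalized to 6.5 mM cAMP.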
EPAC2 antagonist – blocks human EPAC2 exchange factor. EPAC2 GEF exchange of Rap1B-BODIPY-GDP, fluorescence. Potency, µM (highest dose often 114 µM), most hits filed as inhibitors. 360,000 tested, 0.18% active; also: nearly all actives have a fitted effect of over 45% in size
Each line names hits and unclear results; the compound was inactive in the other large screens; ! = not confirmed by another sample. Shown are actives, neighbours in structure and some others; about 0.45% of the full set was active somewhere. Calls follow the shape of the dose curve; as a rule, active = well fitted curve in the direction sought with a large enough effect; inconclusive = small, poorly fitted or top-dose-only effect, or another doubt; inactive = no such curve, though single readings can be large; an effect the other way counts as inactive or inconclusive.

Cc1ccc(C)c(CN2C(=O)c3ccccc3S(=O)(=O)c3ccc(C(=O)N4CCCCCC4)cc32)c1	none (no result: EPAC2 agonist, EPAC1 antag, EPAC1 ag, EPAC2 antagonist)
Cc1ccc([C@@H]2CC(=O)[C@@H]3CN(S(=O)(=O)c4ccccc4C)[C@H](c4ccc(Cl)cc4)C[C@@H]3N2S(=O)(=O)c2ccc(C)cc2)cc1	none
NC1=C(Br)C(=O)c2ccccc2C1=O	USP1 inh 8.9µM
O=C1NC(=O)N(c2ccccc2)C(=O)/C1=C/C=C/c1ccco1	none
C=C1C(=O)O[C@@H]2C[C@@H](C)[C@@H]3C=CC(=O)[C@@]3(C)[C@@H](OC(=O)CC(=O)O[C@H]3[C@@H]4C(=C)C(=O)O[C@@H]4C[C@@H](C)[C@@H]4C=CC(=O)[C@]43C)[C@H]12	EPAC1 antag 40µM, USP1 inh inconclusive, EPAC2 antagonist inconclusive
CC(=O)C1=C(O)C2(C)c3c(O)c(C)c(O)c(C(C)=O)c3OC2CC1=O (configuration not stated)	EPAC2 antagonist 14µM
CCC(C)/C=C(C)/C=C/C1=CC2=C(Cl)C(=O)C(C)(OC(C)=O)C(=O)C2=CO1 (configuration not stated)	EPAC1 antag inconclusive, USP1 inh inconclusive
C[C@H]1CN([C@@H](C)CO)C(=O)c2cc(-c3cccnc3)cnc2O[C@H]1CN(C)Cc1ccc(Oc2ccccc2)cc1	USP1 inh inconclusive
Cc1cc(C(=O)OCC(=O)NC(=O)c2cccn2C)c2ccccc2n1	EPAC2 antagonist inconclusive
Cc1ccc(NS(=O)(=O)c2c(F)cc(F)c(Cl)c2F)cc1S(=O)(=O)N1CCOCC1	USP1 inh inconclusive
CCN1/C(=C/C=C/C2=[N+](CC)c3ccccc3C2(C)C)C(C)(C)c2ccccc21	EPAC2 agonist 18µM, USP1 inh 25µM, EPAC1 ag 56µM
O=C1C(=O)c2ccccc2-c2ccccc21	EPAC1 antag 8.9µM, USP1 inh 1µM, EPAC2 antagonist inconclusive
O=C1NC(=O)N(Cc2ccccc2)C(=O)/C1=C\C=C\c1ccco1	EPAC1 antag 56µM
O=[N+]([O-])c1ccc(N(CCO)CCO)c2c1no[n+]2[O-]	EPAC1 antag 56µM, EPAC2 antagonist inconclusive
COc1ccc(S(=O)(=O)Nc2cc([N+](=O)[O-])ccc2OC)cc1	EPAC1 antag inconclusive
O=C1C(=O)c2cccc3cccc1c23	none
Oc1c(Cl)cccc1Cc1cc(Cl)cc(Cl)c1O	EPAC1 antag 79µM, EPAC2 antagonist 22µM
Nc1ccc2c3c(cccc13)-c1ccccc1-2	EPAC2 agonist inconclusive, USP1 inh 5.6µM, EPAC1 ag inconclusive
Oc1c(Br)cc(Br)cc1Br	none
Nc1c(C(=O)NC2CCCC2)c2nc3ccccc3nc2n1CC1CCCO1 (configuration not stated)	USP1 inh 28µM
O=C1NC(=O)N(Cc2ccco2)C(=O)/C1=C/C=C/c1ccco1	EPAC1 antag 56µM
O=C(Nc1ccc(Br)cc1C(=O)O)c1ccc2c(c1)C(=O)N(Cc1ccccc1)C2=O	EPAC1 antag inconclusive
CCOP(=O)(OCC)c1ccc2c(c1)C(=O)c1ccccc1CC2	EPAC2 antagonist inconclusive (no result: USP1 inh)
O=P(Nc1cccnc1)(Oc1ccccc1Cl)Oc1ccccc1Cl	EPAC2 antagonist 56µM
Cc1ccc(C=C2C(Cl)=C(Cl)C(Cl)=C2Cl)cc1	EPAC1 antag inconclusive
Cc1ccc(N2C(=O)NC(=O)/C(=C\C=C\c3ccco3)C2=O)cc1C	EPAC1 antag 56µM
O=C(O)CSCC(=O)N(Cc1ccccc1)c1nc(-c2ccccc2)c(-c2ccccc2)s1	EPAC1 antag inconclusive, USP1 inh inconclusive, EPAC2 antagonist inconclusive
Nc1c(C(=O)NCC2CCCO2)c2nc3ccccc3nc2n1Cc1ccco1 (configuration not stated)	none
C[C@@H]1C(=O)O[C@H]2C[C@@]34[C@H]5C[C@@H](C(C)(C)C)[C@]36[C@@H](OC(=O)[C@@H]6O)O[C@@]4(C(=O)O5)[C@]21O	none
CCCCn1c(O)c(C(C)=NCCc2c[nH]c3ccccc23)c(=O)[nH]c1=O	none
Nc1ccc2ccccc2c1	none
C[n+]1c2cc(N)ccc2cc2ccc(N)cc21	EPAC2 agonist 100µM, USP1 inh 4µM!, EPAC1 ag 50µM
CC[C@H](C)/C=C(C)/C=C/C1=CC2=C(Cl)C(=O)[C@@](C)(OC(C)=O)C(=O)C2=CO1	EPAC1 antag 35µM, USP1 inh 32µM, EPAC2 antagonist 3.5µM
COCCNC(=O)c1c(N)n(CCC(C)C)c2nc3ccccc3nc12	EPAC1 antag 45µM, USP1 inh inconclusive, EPAC2 antagonist 79µM
O=C(/C=C/c1c[nH]c2ccccc12)c1c(O)n(CCc2ccccc2)c(=O)[nH]c1=O	USP1 inh 25µM
CCCNC(=O)C1(C)CCN(Cc2ccc3ccccc3c2Br)C1 (configuration not stated)	EPAC1 antag inconclusive (no result: USP1 inh)
COc1ccccc1CNC(=O)C(NS(=O)(=O)c1ccc2c(c1)oc(=O)n2C)C(C)C (configuration not stated)	USP1 inh inconclusive
CN1CC[C@@]2(C)c3cc(O)ccc3N(C)[C@@H]12	EPAC1 antag inconclusive, USP1 inh 28µM
CN1CCN(c2ccc([N+](=O)[O-])c3no[n+]([O-])c23)CC1	EPAC1 antag inconclusive
COc1ccc2[nH]c3c(c2c1)CCN1C(=O)C(CC(=O)NCc2cccc(C(F)(F)F)c2)C[C@H](C(=O)N2CCCCC2)[C@@]31C (some centres not stated)	USP1 inh inconclusive
Oc1c(Br)c(Br)c(Br)c(Br)c1Br	EPAC1 antag 71µM, USP1 inh inconclusive, EPAC2 antagonist 20µM
CC(=O)OC1CC(OC2C(O)CC(OC3C(O)CC(OC4CCC5(C)C(CCC6C5CC(O)C5(C)C(C7=CC(=O)OC7)CCC65O)C4)OC3C)OC2C)OC(C)C1OC1OC(CO)C(O)C(O)C1O (configuration not stated)	EPAC2 agonist 112µM, EPAC2 antagonist 89µM
CC(Nc1cc(C)cc(C)c1)=[N+](C)CCNS(=O)(=O)c1ccc(Cl)cc1	EPAC1 antag inconclusive
Oc1c(Cl)cc(Cl)cc1CN1CCN(Cc2ccccc2)CC1	none
Nc1ccc(C2(c3ccc(N)cc3)c3ccccc3-c3ccccc32)cc1	none
O=C1NC(=O)C(=Cc2cn(CCOc3ccc4c(c3)OCO4)c3ccccc23)C(=O)N1	EPAC2 agonist 100µM
CCCCNC(=O)c1c(N)n(CCCOC)c2nc3ccccc3nc12	EPAC1 antag inconclusive, USP1 inh 11µM, EPAC2 antagonist inconclusive
Oc1ccc(Cl)cc1Sc1cc(Cl)ccc1O	EPAC1 antag inconclusive, EPAC2 antagonist 35µM
CN1/C(=C\C=C2C(=O)NC(=O)NC2=O)C(C)(C)c2ccccc21	USP1 inh inconclusive, EPAC1 ag inconclusive
